Measured values reported in PubChem BioAssay.
Active and inactive are the calls of the source.

Experiments:
[1] = compound effects on lung adenocarcinoma cell viability – A549, calcein-AM fluorescence, 48 h, basal, profiling panel (AID 1162); conditions: higher = more signal
[2] = compound effects on differentiated 3T3-L1 adipocyte viability – cell-based, 3T3-L1 adipocytes, calcein-AM fluorescence, 48 h, basal, profiling panel (AID 1163); conditions: 3T3-L1 adipocytes viability, higher = more signal
[3] = compound effects on hepatocellular carcinoma cell viability – HepG2, calcein-AM fluorescence, 48 h, basal, profiling panel (AID 1164); conditions: higher = more signal
[4] = compound effects on multiple myeloma cell viability – MM1S, calcein-AM fluorescence, 48 h, basal, profiling panel (AID 1165); conditions: higher = more signal
[5] = calcein-AM signal in unstimulated myeloma cells – cell-based, calcein-AM fluorescence, 48 h, PK04 Diversity Set, profiling panel (AID 1166); conditions: RPMI8226 myeloma viability, higher = more signal;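 note: cells grown under basal conditions without added stimulus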
[6] = JC-1 mitochondrial signal, unstimulated HepG2 cells – cell-based, JC-1 fluorescence, 24 h, 100 nL compound, profiling panel (AID 1167); conditions: HepG2 mitochondrial potential, higher = more signal
[7] = JC-1 mitochondrial signal, unstimulated adipocytes – cell-based, JC-1 fluorescence, 3T3-L1 adipocytes, 24 h, 100 nL compound, profiling panel (AID 1168); conditions: JC-1 mitochondrial fluorescence, higher = more signal, called active from +8 up or from −8 down
[8] = JC-1 mitochondrial signal, unstimulated myeloma cells – cell-based, JC-1 fluorescence, RPMI8226, 24 h, 100 nL compound, profiling panel (AID 1169); conditions: JC-1 mitochondrial potential fluorescence, higher = more signal
[9] = JC-1 mitochondrial signal, unstimulated MM1S myeloma – cell-based, JC-1 fluorescence, 24 h, 100 nL compound, profiling panel (AID 1170); conditions: MM1S mitochondrial potential, higher = more signal
[10] = resazurin metabolic signal in A549 cells – cell-based, resazurin fluorescence, 24 h, PK04 Diversity Set, profiling panel (AID 1171); conditions: A549 viability, higher = more signal, called active from +8 up or from −8 down
Note: test concentration not given here.

| SMILES | z-score [1] | z-score [2] | z-score [3] | z-score [4] | z-score [5] | z-score [6] | z-score [7] | z-score [8] | z-score [9] | z-score [10] |
| --- | --- | --- | --- | --- | --- | --- | --- | --- | --- | --- |
| COc1cc(CO)cc(I)c1O[C@H]1C=C(C(=O)NCCO)C[C@@H](N(CCN2CCOCC2)C(=O)C2CCOC2)[C@@H]1O (stereo not given in full) | 0.736 | -0.917 | 0.51 | 0.317 | 0.402 | 1.05 | 0.57 (inactive) | 0.0404 | 0.684 | -0.435 (inactive) |
| C=CCC(OC(C)=O)[C@@H]1[C@@H](N(Cc2cccc3ccccc23)C(=O)c2ccc(-c3ccccc3)cc2)c2cc(OCCCO)ccc2N1C(=O)Cc1ccc(OC)cc1 (stereo not given in full) | 1.29 | 1.66 | 0.68 | -0.169 | 0.516 | 2.05 | 0.324 (inactive) | -0.217 | -0.179 | 1.54 (inactive) |
| CC(C)[C@@H](CO)NC(=O)[C@H]1[C@@H](c2ccccc2)N(c2ccccc2)O[C@@H]1C | 0.407 | -0.159 | 0.319 | 0.714 | 0.285 | 0.324 | 0.392 (inactive) | 0.354 | -1.11 | 0.959 (inactive) |
| C=CCC(OC(C)=O)[C@@H]1[C@@H](N(Cc2ccc(-c3ccccc3)cc2)C(=O)Cc2ccc(F)cc2)c2cc(OCCCO)ccc2N1C(=O)c1ccc(-c2ccccc2)cc1 (stereo not given in full) | -0.861 | 0.779 | 1.87 | 0.784 | 1.16 | 3.77 | 1.54 (inactive) | -0.714 | -0.725 | 1.67 (inactive) |
| O=C1O[C@H](c2ccccc2)[C@H](c2ccccc2)N2[C@H]1[C@@H](C(=O)N1CCN(c3ncccn3)CC1)[C@]1(C(=O)Nc3ccc(C#CC4=CCCCC4)cc31)[C@H]2c1ccc(O)cc1 | 0.645 | 0.301 | 0.469 | -0.36 | -1.91 | -1.49 | 1.44 (inactive) | -0.745 | -0.75 | -0.526 (inactive) |
| CCOc1cc(C(O)C2C=CC3C(=O)N(c4ccccc4)C(=O)C3N2Nc2ccccc2)ccc1O (stereo not given) | -0.0398 | -1.24 | 0.992 | -3.04 | 0.461 | -1.32 | -2.33 (inactive) | 0.279 | -0.817 | 0.314 (inactive) |
| O=C1OCC=C[C@H]2OC34C=CCN(c5ccc6ccccc6c5)C(=O)[C@H]3N(CCCCCCO)C(=O)[C@@H]4[C@@H]12 (stereo not given in full) | 0.429 | -0.358 | 0.878 | 1.38 | -0.0053 | 0.631 | 0.613 (inactive) | -0.979 | 0.469 | 0.61 (inactive) |
| O=C1OCCC=C[C@H]2OC34C=CCN(CCN5CCOCC5)C(=O)[C@H]3N(CCCCCCO)C(=O)[C@@H]4C12 (stereo not given in full) | 0.758 | -3.63 | 0.821 | 1.32 | 0.477 | 1.07 | -0.347 (inactive) | 0.0953 | 0.341 | 0.459 (inactive) |
| C#CCN(CC=C(C)C)[C@H](CO)c1ccccc1 | -0.589 | 1.37 | -0.7 | 0.0539 | -1.2 | -1.16 | 0.27 (inactive) | -0.383 | 0.471 | -0.665 (inactive) |
| C=C(COC)/C(=C/C[C@H](OC(=O)c1ccncc1)c1ccc(OCCO)cc1)c1cnc2ccccc2c1 | 1.54 | 0.317 | -0.303 | -1.98 | 0.0703 | -0.232 | -0.472 (inactive) | 0.147 | -0.799 | 0.67 (inactive) |
| COCCOC(=O)N1C(=O)[C@@]2(c3cc(C#Cc4ccc(OC)cc4)ccc31)[C@H](C(N)=O)[C@H]1C(=O)O[C@H](c3ccccc3)[C@H](c3ccccc3)N1[C@@H]2c1ccccc1OCCO | -1.25 | 1.18 | -1.76 | -2.32 | -3.94 | -1.79 | 2.99 (inactive) | -0.994 | -1.38 | -1.85 (inactive) |
| C#CCN(Cc1ccccc1Br)C(/C=C/c1ccccc1)CO (stereo not given) | -3.65 | -0.011 | -3.95 | -3.26 | -4.12 | -2.83 | 0.165 (inactive) | -1.2 | -1.21 | -0.411 (inactive) |
| CC(C)c1ccc(NN2C(C(O)C(c3ccccc3)c3ccccc3)C=CC3C(=O)N(c4ccccc4)C(=O)C32)cc1 (stereo not given) | -0.447 | -0.306 | -0.0211 | -0.535 | -0.967 | -0.988 | -0.8 (inactive) | -0.107 | 0.798 | -2.05 (inactive) |
| CN1C(=O)[C@]2(Cc3ccccc3)N=C(c3ccc(OCCCO)cc3)O[C@@H]2c2ccccc21 | -1.55 | 1.71 | -1.68 | -1.76 | -4.34 | 0.288 | 0.686 (inactive) | -1.16 | -0.976 | -1.81 (inactive) |
| COCCOC(=O)N1C(=O)[C@@]2(c3cc(C#CCNC(N)=O)ccc31)[C@H](C(=O)NC[C@H](O)c1ccccc1)[C@H]1C(=O)O[C@H](c3ccccc3)[C@H](c3ccccc3)N1[C@@H]2c1ccccc1OCCO | 1.22 | 0.504 | 0.829 | 0.837 | 0.676 | -0.523 | 0.749 (inactive) | -0.548 | -1.04 | -0.0062 (inactive) |
| CCCCC(O)C1C=CC2C(=O)N(c3ccccc3)C(=O)C2N1Nc1ccccc1F (stereo not given) | -0.0693 | -0.767 | 0.297 | 0.447 | -0.812 | -1.75 | -0.935 (inactive) | -0.425 | -0.444 | -0.684 (inactive) |
| C=C(CCCC)C(=O)CC[C@H](OC(=O)c1cccnc1)c1ccccc1OCCO | 0.414 | 1.54 | -0.664 | -3.22 | -1.65 | 0.663 | -0.916 (inactive) | -0.587 | -0.491 | 1.1 (inactive) |
| [N-]=[N+]=NCc1ccccc1[C@H]1OC(c2ccc(OCCCO)cc2)=N[C@@]1(Cc1ccccc1)C(=O)NCc1ccccc1 | -0.649 | 0.399 | 0.71 | -2.04 | -3.49 | 0.343 | 0.544 (inactive) | -1.35 | -0.765 | 0.789 (inactive) |
| CN1C(=O)C2C=CC(C(O)c3cccs3)N(Nc3ccccc3)C2C1=O (stereo not given) | -0.439 | -0.612 | -0.436 | -1.64 | -0.535 | -0.693 | -0.841 (inactive) | -0.0836 | -0.528 | -0.654 (inactive) |
| O=C1O[C@@H](c2ccccc2)[C@@H](c2ccccc2)N2[C@@H](c3ccc(OCCO)cc3)[C@]3(C(=O)Nc4ccccc43)[C@@H](C(=O)NC[C@H](O)c3ccccc3)[C@H]12 | -0.462 | -0.0144 | -0.328 | -0.38 | -0.575 | -1.76 | -0.872 (inactive) | -0.53 | -0.226 | 0.496 (inactive) |
| COC(=O)[C@@]1(Cc2ccc(F)cc2)[C@H]2c3cc(C(=O)N(C)C)n(Cc4nc5ccccc5[nH]4)c3C[C@H]2CN1C(=O)c1ccccc1 | -0.788 | -0.0882 | -0.49 | -1.09 | -0.184 | -0.0736 | -0.156 (inactive) | -0.207 | -2.16 | 0.406 (inactive) |
| CN1C(=O)C2C=CC(C(O)C3CCCCC3)N(Nc3ccc([N+](=O)[O-])cc3[N+](=O)[O-])C2C1=O (stereo not given) | -0.798 | -0.156 | -0.905 | -0.193 | -0.849 | -1.18 | -0.299 (inactive) | 0.464 | 0.314 | 0.421 (inactive) |
| COCCOC(=O)N1C(=O)[C@@]2(c3cc(C#CC4=CCCCC4)ccc31)[C@H](C(=O)N1CCc3cc(OC)c(OC)cc3C1)[C@H]1C(=O)O[C@H](c3ccccc3)[C@H](c3ccccc3)N1[C@@H]2c1ccc(OCCO)cc1 | -0.989 | 0.847 | -1.2 | -1.84 | -0.691 | -0.207 | 1.22 (inactive) | -0.621 | -0.968 | 0.531 (inactive) |
| C=CC[C@]12N=C(c3ccc(OCCCO)cc3)O[C@H]1c1ccccc1N(Cc1ccccc1)C2=O | -0.739 | -0.082 | -0.957 | -3.44 | -3.83 | -0.433 | 2.12 (inactive) | -0.982 | -2.48 | -1.48 (inactive) |
| C=CCOC(=O)[C@@H]1[C@H]2C(=O)O[C@H](c3ccccc3)[C@H](c3ccccc3)N2[C@H](c2ccc(OCCOC(=O)[C@@H]3C[C@@H]4C(=O)N5CCC[C@H]5C(=O)N4[C@@H]3c3ccc(O)cc3)cc2)[C@@]12C(=O)Nc1ccc(I)cc12 | 1.87 | 1.24 | 0.502 | -0.573 | 0.278 | -1.6 | 0.231 (inactive) | -0.752 | -1.25 | -0.248 (inactive) |
| CCCCC=C[C@@H](NC(=O)Oc1cccc(C(F)(F)F)c1)c1ccccc1 | -1.12 | 0.26 | -0.568 | -1.8 | -3.36 | -1.63 | -0.585 (inactive) | -0.799 | -1.1 | -0.665 (inactive) |
| O=C1C2C=CC(C(O)C(c3ccccc3)c3ccccc3)N(n3cnnc3)C2C(=O)N1Cc1ccccc1 (stereo not given) | -1.03 | 0.0304 | -1.13 | -1.09 | -0.23 | -1.26 | -1.26 (inactive) | -0.42 | 0.153 | -0.387 (inactive) |
| CN(C)CCCNC(=O)[C@@]1(C)c2ccccc2C(=O)N(Cc2cc(F)cc(C(F)(F)F)c2)[C@H]1c1ccc(CO)cc1 | 1.04 | -0.0121 | -0.746 | -1.29 | -0.167 | 0.845 | 0.235 (inactive) | 0.521 | -0.496 | 0.896 (inactive) |
